# Measurements taken from PubChem BioAssay (NCI).
# Where “and” joins values, the source holds several entries; their conditions need not be identical. Equal values may be shown once. Compounds without any hit were thinned out: in the full panel of roughly 83,000, 20% have a hit.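 A percent growth of 40 corresponds to 60% growth inhibition; 0 means no net growth; -100 means all cells died. Active threshold: below 10.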 A number with no mark means an inactive call. Calls of active or inactive are those of the source.
# Columns and labels:
# Test in all cases: NCI-60 one-dose screen, 48 h (100 = growth as untreated, 0 = no growth, -100 = all killed)
# HCT-15 colon = conditions: 10 µM unless noted
# HT29 colon = conditions: 10 µM unless noted
# SNB-75 CNS = conditions: 10 µM unless noted
# U251 CNS = conditions: 10 µM unless noted
# PC-3 prostate = conditions: 10 µM unless noted
# SK-MEL-5 melanoma = conditions: 10 µM unless noted
# UACC-62 melanoma = tested on: UACC-62 melanoma
# LOX IMVI melanoma = conditions: 10 µM unless noted
# SK-MEL-28 melanoma = conditions: 10 µM unless noted
# SNB-19 CNS = conditions: 10 µM unless noted
Structure (SMILES),growth (HCT-15 colon),growth (HT29 colon),growth (SNB-75 CNS),growth (U251 CNS),growth (PC-3 prostate),growth (SK-MEL-5 melanoma),growth (UACC-62 melanoma; 10 µM unless noted),growth (LOX IMVI melanoma),growth (SK-MEL-28 melanoma),growth (SNB-19 CNS),growth (UACC-62 melanoma; 10 µM),growth (UACC-62 melanoma; 100 µM)
N#Cc1c(N)nc2c(c(-c3ccc(Cl)cc3)nn2-c2ccccc2)c1C#N,98.6% [100 µM],106% [100 µM],104% [100 µM],92.8% [100 µM],98.6% [100 µM],103% [100 µM],97.9% [100 µM],96.6% [100 µM],114% [100 µM],–,–,–
CC(=O)c1cc2ccccc2o1,99.6%,95.4%,–,109%,99.9%,–,102%,95.3%,96.6%,108%,–,–
CSc1nc(N)c(N)c(N)n1,111%,88.8%,97.5%,95.8%,71.4%,–,101%,101%,113%,–,–,–
CCc1ccc(OC(=O)CCl)cc1,107%,107%,–,97%,98.3%,105%,106%,93.3%,98.4%,108%,–,–
OCc1cccc(F)c1,10.2%,17.7%,102%,83.5%,91%,92.6%,84.7%,76.8%,116%,–,–,–
Nc1nc(N)c2cc(S(=O)(=O)c3ccccc3)ccc2n1,27.9% and 25.6%,22.9% and 15%,–,30.5% and 30.8%,42.9% and 52.7%,23.3% and 25.3%,21.5% and 53.7%,30.6% and 19.2%,71% and 68.9%,38.4% and 49.2%,–,–
CCc1ccccc1-n1[nH]c(C)c(C=N)c1=O,98.3%,114%,–,109%,94.7%,–,101%,99.1%,110%,104%,–,–
N#CC1c2ccccc2C=CN1C(=O)c1ccccc1 (stereo unspecified),111% and 104%,112% and 107%,92.1% and 98%,101% and 97.5%,92.4% and 146%,97.1% and 107%,97.4% and 83.7%,102% and 94.8%,103% and 122%,–,–,–
N#Cc1c[nH]n2ccnc12,104%,91.2%,–,92.4%,97.9%,115%,106%,96.1%,107%,108%,–,–
Nc1c(Cl)cc2c(c1Br)C(=O)c1ccccc1C2=O,88.9%,100%,–,95.8%,97.7%,89.4%,77%,94.2%,113%,–,–,–
O=C1CCC(=O)N1CC1CC2CCC1C2 (stereo unspecified),107% and 104%,103% and 95.8%,–,91.7% and 100%,94.1% and 104%,110% and 92.6%,96.5% and 88.5%,101% and 96.2%,109% and 103%,101% and 90.3%,–,–
O=C(O)/C=C/C=C/c1ccccc1,102% and 108%,100% and 103%,103% and 98.4%,106% and 96.9%,97.4% and 101%,102% and 94.7%,96.1% and 102%,99.3% and 97.9%,103% and 109%,–,–,–
CS(=O)(=O)c1nsc(N)n1,107%,101%,93.2%,102%,98%,102%,102%,98.2%,109%,–,–,–
CC(=O)Nc1cscc1NC(C)=O,106%,96.2%,93.2%,98.9%,103%,–,93.7%,98.6%,104%,–,–,–
Oc1cccnc1CN1CCOCC1,105% and 104%,97.7% and 106%,–,104% and 102%,93.9% and 96.3%,106% and 98.4%,101% and 94.5%,93.1%,107% and 105%,101% and 98.9%,–,–
COc1ccc2nccc(Cl)c2c1,109%,104%,–,97.6%,95.3%,–,89.6%,97.9%,110%,103%,–,–
N#CC(=S)Nc1ccc(Cl)c(Cl)c1,13.6%,12.5%,–,9.34% (active),23.1%,-61.7% (active),–,–,25.2%,4.95% (active),5.74% (active),-12.1% (active) and -100% (active)
ON=C(C1CCCCC1)C1CCCCC1,106%,103%,–,98.1%,98.1%,–,91.8%,95.6%,102%,100%,–,–
CC(=O)Oc1ccc(C(c2ccc(OC(C)=O)cc2)c2ccccn2)cc1,84.3% and 76.4%,91.8% and 87.1%,–,96% and 96.2%,73.6% and 68.9%,-7.6% (active),96.5% and 89.4%,90.3% and 77.5%,107%,–,–,–
CC(=O)c1cccc(OC(=O)c2ccccc2)c1,127%,104%,101%,103%,90.9%,108%,91.1%,87.4%,92.1%,–,–,–
CC(C)(C)OC(=O)CC1(O)CCCCC1,105%,111%,–,104%,96.8%,95.7%,103%,102%,105%,106%,–,–
O=C1C(=O)c2ccccc2C(O)=C1CC=C(Cl)Cl,25.8% and 30.7%,31.4% and 34.8%,–,42.5% and 42.8%,35.3% and 40.9%,–,55.7% and 60%,16.7% and 27.4%,70.1%,52.9% and 61.9%,–,–
CCOC(=O)c1ccc(N2C(=O)C(Cl)(c3ccccc3)C2c2ccco2)cc1 (stereo unspecified),67%,78.9%,–,79.1%,85.9%,70.4%,72.1%,77%,88.3%,76.4%,–,–
CC(O)CCNC(c1ccccc1)C(O)c1ccccc1 (stereo unspecified),109%,97.3%,–,106%,94.8%,109%,108%,99%,112%,–,–,–
